Compounds with a hit are over-represented: about 4.5% of the library has one in this group of screens.
Mdm2 MdmX PPI: inhibitors of human Mdm2/MdmX interaction; O15151+Q00987; SaOS-2 split-luciferase Mdm2/MdmX complementation, luminescence; inhibition, % at 8 µM; 3% of 330,000 active; AID 485346;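 active means inhibition of at least 50% at 8 µM in the primary screen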
Jurkat NFkB inh: inhibitors of the PMA/ionomycin-induced NF-kB reporter in Jurkat cells. PMA/ionomycin-induced NF-kB luciferase reporter, luminescence. 0.53% of 330,000 active. inhibition, % at 4 µM. AID 435003; in the data active means inhibition above about 50%
aSyn 5UTR inh: 5' untranslated region of α-synuclein, MLPCN primary screen; alpha-synuclein 5'UTR reporter, inhibitor activity; inhibition, % (tested at 7.5 µM); 0.82% of 300,000 active; AID 1813; in the data active means inhibition above about 60%;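 further: H4 neuroglioblastoma cells stably carrying SNCA 5'UTR luciferase fusion; 0% = DMSO wells and 100% = positive control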
Gli-Sufu antag: blocks Gli-Sufu signaling in a luciferase reporter. Sufu-KO-LIGHT fibroblasts, Gli luciferase reporter luminescence. inhibition, % at 5 µM. 0.74% of 340,000 active. AID 588413;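 active means inhibition above about 55%, limit read from the data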;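 further: 0% = DMSO-treated cells and 100% = wells with medium but no cells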
697 NFkB inh: inhibitors of the PMA/ionomycin-induced NF-kB reporter in 697 B cells; inhibition, % at 4 µM; 0.33% of 330,000 active; 697 B-cell NF-kB luciferase reporter, 16 h; in the data active means inhibition above about 35%
CSC inhib: blocks cancer stem cells; inhibition, % at 7.5 µM; cancer stem cell-like cells viability, luminescence; 1.1% of 300,000 active; in the data active means inhibition above about 75%; tested in HMLE shEcad cells
697 NFkB conf: inhibitors of the PMA/ionomycin-induced NF-kB reporter in 697 B cells, retest; 697 B-cell NF-kB luciferase, 16 h; AID 449746; inhibition, % at 4 µM; shares compounds with 697 NFkB inh; 35% of 2,000 active; in the data active means inhibition mostly above about 28%, no sharp cut-off; inactive means mostly below about 22%
Mdm2-MdmX conf: human Mdm2/MdmX binding inhibition, confirmed; inhibition, % at 8 µM; shares compounds with Mdm2 MdmX PPI; luminescent assay; 55% of 10,000 active; in the data active means inhibition above about 40%
FLuc counter: full-length luciferase inhibition in Mdm2/MdmX counter-screen; shares compounds with Mdm2 MdmX PPI; SaOS-2 full-length luciferase counterscreen, luminescence; inhibition, % at 8 µM; 77% of 6,200 active; AID 504607;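 active means mean inhibition at 8 µM reaching about 37%, which flags the compound as non-specific, limit read from the data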;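 further: p53-null SaOS-2 cells with luciferase driven by a doxycycline-inducible promoter; compound on cells about two nights before reading with doxycycline added after day one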
Gli-Sufu confirm: Gli-SUFU antagonism confirmation, single concentration. shares compounds with Gli-Sufu antag. inhibition, % at 5 µM. Sufu-KO-LIGHT cells, Gli luciferase reporter, luminescence. 40% of 2,500 active;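 active means mean inhibition at 5 µM reaching about 45%, limit read from the data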;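 further: plate controls were DMSO-treated cells for no effect and wells lacking cells for full effect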
SufuKO cytotox: counter-screen for Gli-SUFU antagonists: cytotoxicity; shares compounds with Gli-Sufu antag; Sufu-KO-LIGHT cells cytotoxicity, ATP luminescence; cytotoxicity, % at 5 µM; 32% of 2,500 active;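 active means mean cytotoxicity at 5 µM above about 25%, limit read from the data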;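 further: cells exposed to compound overnight for roughly 16 to 18 hours; plate controls were DMSO wells with cells for no effect and medium without cells for full effect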
Wnt3a counter: counter-screen for Gli-SUFU antagonists: Wnt3a reporter inhibition. shares compounds with Gli-Sufu antag. Wnt-LIGHT cells, Wnt3a-driven luciferase reporter, luminescence. inhibition, % at 6.25 µM. 20% of 2,500 active. AID 651995;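 active means mean inhibition above about 25%, limit read from the data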
Active calls of the source: *; i = inactive; · = not tested or not shown.

SMILES	Mdm2 MdmX PPI	Jurkat NFkB inh	aSyn 5UTR inh	Gli-Sufu antag	697 NFkB inh	CSC inhib	697 NFkB conf	Mdm2-MdmX conf	Gli-Sufu confirm	SufuKO cytotox	Wnt3a counter	others
Cc1ccc2c(c1)N(CC(=O)NCC1CCCO1)C(=O)C(C(C)C)O2 (stereo not drawn)	-16	-10	6	43	25	·	·	·	·	·	·
CC(C)(C)c1ccc(C(=O)NC(=S)Nc2ccc(N3CCOCC3)cc2)cc1	15	-59	-24	60*	-334	16	13	·	52*	23	-72
CC(C)Oc1cc(O)c2c(=O)c(-c3ccc(O)cc3)coc2c1	-134	-33	-138	-93	-285	52	-191	·	·	·	·
CCOc1ccc(-c2nc(CSCC(=O)NCC3CCCO3)c(C)o2)cc1 (stereo not drawn)	14	9	-1	89*	88*	-2	20	·	89*	8	25
O=S(=O)(NCc1ccncc1)c1ccc(Br)s1	14	42	14	70*	51*	5	45*	·	64*	44*	46*
CN1CCN(NC(=O)c2ccc(Cl)s2)CC1	6	4	15	52	13	·	·	·	14	0	15
COc1ccc(C(=O)N/N=C/c2cc(Br)ccc2O)cc1OC	67*	33	44	19	37*	36	15	64*	·	·	·	FLuc counter=30
CC1CN(S(=O)(=O)c2ccc(C(=O)Nc3nc(-c4cc5ccccc5o4)cs3)cc2)CC(C)O1 (stereo not drawn)	76*	43	-16	75*	74*	29	51*	20	79*	24	30*
C=Cc1ccc(Cn2c(=O)n(C)c(=O)c3sccc32)cc1	21	1	-6	54	-19	-8	·	·	35	16	4
COc1ccc(/C=N/OCC(=O)NC(c2ccccc2)c2ccccc2)cc1OC	29	44	33	54	68*	20	38*	·	53*	31*	35*
Cc1cccc(NC(=O)c2cc3n(n2)C(C(F)(F)F)CC(c2ccc4c(c2)OCO4)N3)c1 (stereo not drawn)	51*	17	8	-1	36*	-1	3	75*	·	·	·	FLuc counter=47*
CC(C)(C)c1ccc(-n2ncc3c2CCCC3NC(=O)C2(C(N)=O)CC2)cc1 (stereo not drawn)	15	46	3	76*	43*	20	83*	·	65*	30*	-10
CC(C)(C)c1nc(SCC(=O)Nc2nc3c(s2)CCCC3)c2ccccc2n1	98*	-31	41	20	i	119*	i	93*	·	·	·	FLuc counter=54*
COc1ccccc1NC(=O)CSCc1ccc([N+](=O)[O-])cc1	7	12	10	-24	-5	-2	·	·	·	·	·
O=C(N[C@H]1C/C=C\C[C@@H](CC(=O)N(CCO)Cc2ccccc2)C(=O)NC[C@H](c2ccccc2)OC1=O)OCC1c2ccccc2-c2ccccc21	58*	11	·	59*	1	104*	·	12	59*	16	34*
COc1cccc(CC2(CO)CCCN(Cc3ccc(C)s3)C2)c1 (stereo not drawn)	1	11	-14	1	-4	24	·	·	·	·	·
NCc1ccccc1COc1ccccc1	39	12	12	5	11	9	·	·	·	·	·
CC(C)Oc1ccc(C(=O)Nc2ccc(NC(=O)c3ccco3)c(Cl)c2)cc1	2	-36	-106	12	-16	18	·	·	·	·	·
CCCOc1ccccc1C1CC(=O)Nc2cc3c(cc21)OCCO3 (stereo not drawn)	52*	48	103*	66*	-17	31	·	49*	65*	60*	-10	FLuc counter=61*
c1ccc(CCNc2ncnc3ccccc23)cc1	-1	37	-117	55*	49*	-1	29*	·	58*	29*	24
COc1ccccc1OCC(=O)NN=C(Cc1ccccc1)Cc1ccccc1	15	0	1	-3	16	1	·	·	·	·	·
COc1cccc(/C=N\NC(=O)c2ccc(Cn3cc(Br)c([N+](=O)[O-])n3)o2)c1O	59*	5	50	56*	-108	-8	·	74*	50*	13	47*	FLuc counter=43*
COC(=O)c1cn(NC(=O)C2COc3ccccc3O2)c(=O)c2ccccc12 (stereo not drawn)	18	-5	5	-2	7	6	·	·	·	·	·
Cc1cc(C)c(C#N)c(SCc2nnc(-c3ccccc3)o2)n1	85*	28	102*	70*	-362	·	-47	91*	83*	35*	96*	FLuc counter=49*
CCCc1cc(=O)[nH]c(SCC(=O)NC2CC2)n1	6	3	·	52	8	4	·	·	10	-3	-3
SMILES	Mdm2 MdmX PPI	Jurkat NFkB inh	aSyn 5UTR inh	Gli-Sufu antag	697 NFkB inh	CSC inhib	697 NFkB conf	Mdm2-MdmX conf	Gli-Sufu confirm	SufuKO cytotox	Wnt3a counter	others
CCCCNC(=O)Cn1cnc2sc(C)c(S(=O)(=O)N3CCN(c4ccccc4OC)CC3)c2c1=O	-6	12	7	-10	3	-9	·	·	·	·	·
CCSc1ncc(Cl)c(C(=O)Nc2sc3c(c2C(=O)NCc2cccnc2)CCCC3)n1	60*	14	7	10	38*	·	25*	9	·	·	·
O=C(Nc1ccc(-c2csc(Nc3ccc(Cl)cc3)n2)cc1)c1ccccc1	-15	13	·	-26	-21	-3	·	·	·	·	·
Cc1nn(Cc2c(Cl)cccc2Cl)c(C)c1NC(=O)c1cc(C(C)C)on1	79*	-55	23	-19	-470	31	i	62*	·	·	·	FLuc counter=54*
COc1cccc(NC(=O)CSc2nnc(-c3cc(C)n(-c4ccccc4)c3C)o2)c1	82*	-6	-23	53	71*	65	17	83*	69*	10	76*	FLuc counter=59*
COc1cc(NC(=O)C2CCCN2S(=O)(=O)c2ccc3c(c2)CC(C)N3C(C)=O)cc(OC)c1 (stereo not drawn)	8	-10	-2	47	12	6	·	·	·	·	·
Cc1ccc(C2=NOC(C)(c3nnc(-c4ccc(Cl)cc4)o3)C2)cc1 (stereo not drawn)	4	-4	13	5	8	-9	·	·	·	·	·
O=C1CC(c2ccc3c(c2)OCO3)Sc2nc3ccccc3n21 (stereo not drawn)	54*	-68	-160	-35	-255	15	-111	67*	·	·	·	FLuc counter=169*
COc1cc(NC(=O)CCc2nnc3ccc(N4CCC5(CC4)OCCO5)nn23)cc(OC)c1	17	3	8	31	-31	6	·	·	·	·	·

From PubChem BioAssay
